# Compound activity (PubChem BioAssay)
# This is a sample that favours compounds with a hit; in the whole collection about 7.3% have one here.
# Rab9 prom act: activates the Rab9 promoter. Huh7 Rab9 promoter-luciferase reporter, luminescence, 24 h. Potency, µM (doses to about 9.22 µM), without a hit: top-dose activation, negative = inhibition, actives largely listed as activators. 320,000 compounds, 2.8% hits; further: % of control where 0% means no effect; nearly all actives have a fitted effect of over 60% in size
#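 Huh7 cells stably carrying Rab9 promoter–luciferase reporter, plated 1500 cells/well, compound added after 2 h and incubated 24 h at 37 °C; luciferase luminescence then read after 10 min with detection reagent.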
# ELG1 genotoxic: induces genotoxicity in HEK293T cells with luciferase-tagged ELG1 | AID 504466 | HEK293T ELG1-luciferase reporter, luminescence, 16 h | Potency, µM (highest dose often 46 µM), without a hit: at the highest dose activity change, positive = activation, hits mostly activators | 330,000 compounds, 1.3% hits; further: % of control where 0% means no effect; nearly all actives have a fitted effect of over 60% in size
#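 Step 1: seed 2,000 HEK293T ELG1-luciferase cells per well. Step 2: add compound or DMSO, incubate 16 hr at 37 °C. Step 3: ONE-Glo, 30 min at room temperature, read luminescence.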
# uPA surface inh: blocks generation of uPA at the cell surface; 330,000 compounds, 0.31% hits; cell surface uPA generation assay, qHTS; Potency, µM (series often up to 38.3 µM), without a hit: top-dose activity change, negative = inhibition, usual class: inhibitors; AID 540303; active means well fitted inhibition curve with a large enough effect; inconclusive means small, poorly fitted or top-dose-only effect; inactive means no such curve, though single readings can be large or run the other way; tested in mouse RAW 264.7 cells; further: on the % scale 0 is the no-effect control and ±100 the full control effect; nearly all actives have a fitted effect of over 55% in size
# SMN2 splice up: increases expression of the SMN2 splice variant | 210,000 compounds, 2.8% hits | HEK293 SMN2-luciferase splicing reporter, luminescence, 30-36 h | AID 1458 | Potency, µM (doses to about 46.1 µM), for inactives: at the top dose activity change, positive = activation, actives largely listed as activators; further: % of control where 0% means no effect; nearly all actives have a fitted effect of over 55% in size
#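 HEK293 cells carry an SMN2 […]–luciferase reporter in which exon 7 inclusion puts luciferase in frame. Cells were plated 10-12 h before compound addition, then incubated 30-36 h at 37C. ONE-Glo luminescence was read; sodium butyrate at 4.5 mM final served as control.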
# NPC1 promoter act: activators of NPC1 promoter. Huh7 NPC1 promoter luciferase reporter, 24 h. Potency, µM (top dose mostly 9.22 µM), for inactives: top-dose activation, most hits filed as activators. 320,000 compounds, 2.4% hits; further: % of control where 0% means no effect; nearly all actives have a fitted effect of over 60% in size
#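 Compounds in DMSO were transferred onto Huh7 NPC1-luciferase reporter cells pre-incubated 2 h; after 24 h at 37 °C, Amplite reagent was dispensed and luminescence recorded 10 min later.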
# FLuc modulator: counter-screen for miR-21 project: firefly luciferase inhibitors or activators. 360,000 compounds, 6.9% hits. purified FLuc, Km substrates, luminescence inhibition. Potency, µM (highest dose often 57.5 µM), for inactives: top-dose activity change, negative = inhibition, usual class: inhibitors;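 further: plate controls were vehicle for no effect and reference inhibitor for full effect; nearly all actives have a fitted effect of over 55% in size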
# Target sequence (P08659 whole entry, looked up): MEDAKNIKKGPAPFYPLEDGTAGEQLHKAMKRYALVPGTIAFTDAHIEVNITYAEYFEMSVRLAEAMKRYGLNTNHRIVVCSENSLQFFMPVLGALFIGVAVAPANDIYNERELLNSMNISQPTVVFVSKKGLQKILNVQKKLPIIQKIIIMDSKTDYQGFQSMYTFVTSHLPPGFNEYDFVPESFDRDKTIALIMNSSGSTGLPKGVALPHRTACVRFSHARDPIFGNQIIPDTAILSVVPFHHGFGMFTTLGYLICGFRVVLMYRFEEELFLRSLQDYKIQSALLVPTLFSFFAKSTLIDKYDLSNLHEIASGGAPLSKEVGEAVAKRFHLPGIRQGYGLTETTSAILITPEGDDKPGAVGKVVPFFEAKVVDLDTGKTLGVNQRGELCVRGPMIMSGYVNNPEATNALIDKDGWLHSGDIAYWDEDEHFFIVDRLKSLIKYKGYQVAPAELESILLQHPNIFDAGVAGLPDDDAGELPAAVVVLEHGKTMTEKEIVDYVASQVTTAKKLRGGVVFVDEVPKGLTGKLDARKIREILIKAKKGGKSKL
#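 Biochemical qHTS of compounds, final roughly 60 µM downward over six points, against 10 nM purified firefly luciferase using Km concentrations of substrates (10 uM D-luciferin, 10 uM ATP) in Tris acetate pH 7.5 buffer; luminescence output.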
# An asterisk follows results filed as active; ? = inconclusive; nt = no result given; [ ] = another dose, or the depositor's remark. Unless noted, the call rests on the fitted dose curve; in most records, active means well fitted curve in the direction sought with a large enough effect; inconclusive means small, poorly fitted or top-dose-only effect, or another doubt; inactive means no such curve, though single readings can be large; an effect the other way counts as inactive or inconclusive. Potency means the concentration at half of the fitted maximal effect.
SMILES,Rab9 prom act,ELG1 genotoxic,uPA surface inh,SMN2 splice up,NPC1 promoter act,FLuc modulator
CCOC(=O)CNC(=O)c1cc2c(=O)n(CC)c3ccccc3c2s1,nt,nt,nt,8%,nt,4%
CCCC[C@H](CC)CN1CN(C[C@@H](CC)CCCC)CC(C)(N)C1,nt,nt,nt,-23%[20.6 µM],nt,nt
CC1CCC(NC(=O)CCNC(=O)c2ccc(Br)cc2)CC1 (stereo not drawn),2.5µM*,?,-9%,nt,4.5µM*,?
NC(=O)C1CCN(C(=O)c2ccc(-c3ccccc3Cl)o2)CC1,2.5µM*,?,-5%,nt,?,9.5µM*
CC(=O)Nc1sc2c(c1-c1nc3ccccc3s1)CN(C(C)C)CC2,nt,-9%,2µM*,nt,nt,nt
S=C(Nc1ccc(Cl)cc1)N1CCN(Cc2ccccc2)CC1,2%,-3%,0%,-10%,-3%,19µM*
Cc1ccc(C)c(NC(=O)CSc2nnc(NC(=O)Nc3ccccc3)s2)c1,nt,nt,nt,nt,nt,-20%
CC(C)c1ccc(S(=O)(=O)c2nnn3c2nc(N2CCOCC2)c2sccc23)cc1,nt,nt,nt,nt,nt,0%
O=[N+]([O-])c1ccc(NCc2ccc(Cl)cc2)nc1,?,?,2%,nt,?,15µM*
CC(=O)Nc1ccc(S(=O)(=O)NCc2cn3ccsc3n2)cc1,-5%,1%,3%,5%,-2%,-1%
CCOC(=O)c1ccc(NC(=O)Cn2nnc3ccccc32)cc1,2.8µM*,?,-6%,-4%,3.5µM*,11µM*
Cc1c(C)c2ccc(OCC(=O)Nc3ccccn3)c(C)c2oc1=O,-20%,?,?,nt,-34%,0.034µM*
Cc1cc(NC(=O)C2CCN(S(=O)(=O)c3ccc(Br)s3)CC2)ccc1Br,nt,nt,nt,-1%,nt,-3%
Oc1ccc(/C=N/N=C(c2ccccc2)c2ccccc2)c(O)c1O,-3%,-4%,-9%,7%,-9%,?
CN(C(=O)COC(=O)c1cc2ccccc2oc1=O)C1CCCCC1,nt,4%,-8%,nt,nt,nt
Cc1c(Cl)cccc1NC(=O)CSc1ncc(S(=O)(=O)c2ccc(C(C)C)cc2)c(=O)[nH]1,nt,nt,nt,-5%,nt,7.6µM*
COc1cccc(C(=O)NCCSc2c(-c3ccc(F)cc3)[nH]c3ccccc23)c1OC,nt,nt,nt,24%,nt,5%
CC(=O)Nc1cccc(NC(=O)C(=O)Nc2ccc3c(c2)N(C(=O)C2CC2)CCC3)c1,?,0%,?,nt,28%,9.5µM*
O=C(Nc1ccc(F)cc1F)c1cc(-c2ccc3c(c2)OCO3)on1,?,20%,19%,11%,?,-10%
COc1cccc2oc3cc(C#Cc4ccccn4)ccc3c(=O)c12,3.2µM*,19%,-16%,nt,2.5µM*,4.8µM*
CCOC(=O)CC(=O)NC(C)(C)CCCCC(C)(C)NC(=O)CC(=O)OCC,-3%,2%,-13%,nt,0%,3%
Cc1cc(/C=C2\SC(=S)N(Cc3ccco3)C2=O)c(C)n1-c1ccccc1,3.5µM*,5.2µM*,-2%,nt,?,3µM*
Cc1ccc(C(=O)/C=C/c2cc(C#N)n(C)c2C)cc1,14%,9%,0%,nt,13%,8.5µM*
COc1cc(/C=C2/SC(=Nc3ccc(O)cc3)NC2=O)cc(OC)c1O,15%,17%,-5%,-4%,-21%,2%
Oc1ccc2ccccc2c1C=NCc1cn2ccsc2n1,-3%,2%,-4%,9%,-3%,19µM*
SMILES,Rab9 prom act,ELG1 genotoxic,uPA surface inh,SMN2 splice up,NPC1 promoter act,FLuc modulator
Cc1cccc(C)c1OCc1cc(C(=O)N2CCN(c3ccccn3)CC2)no1,16%,5%,1%,nt,22%,?
Clc1ccc(/C=N/Nc2nc(Cl)nc3ccccc23)cc1,15%,?,-2%,29%,3%,13µM*
Cc1ccc2c(CNC3CCC(C)CC3)c(C(=O)O)n(Cc3cccc(F)c3)c2c1 (stereo not drawn),nt,nt,nt,nt,nt,-8%
Cc1cc(C)n(-c2nc(C)c(C)c(=O)n2CC(=O)Nc2ccc([N+](=O)[O-])cc2)n1,nt,nt,nt,nt,nt,3%
CCCCNC(=O)c1cnn2c(C)c(Cc3c(F)cccc3Cl)c(C)nc12,nt,nt,nt,nt,nt,-14%
CCOC(=O)C1CCCN(C(=O)c2cc(-c3ccccc3)on2)C1 (stereo not drawn),4µM*,?,-1%,22µM*,?,-17%
O=C(Nc1nc2ccc(Cl)cc2s1)C1CC1,nt,nt,-9%,nt,nt,nt
Nc1ccc(-c2nc3c(ccc4ccccc43)[nH]2)cc1,?,?,?,nt,?,2.4µM*
COc1cc(NC(=O)C2CCN(c3nc4ccccc4nc3C(F)(F)F)CC2)cc(OC)c1,nt,nt,nt,nt,nt,2%
Cc1c(C(=O)OCC(=O)N2CC(C)CC(C)C2)oc2ccccc12 (stereo not drawn),-5%,-1%,1%,nt,-1%,0%
Cc1ccc(/C=N/NC(=O)c2ccc(-n3cnnn3)cc2)cc1,-2%,5%,-3%,nt,0%,-7%
CCn1cnc2cc(NCc3cccc(OC)c3O)ccc21,-1%,18µM*,-14%,12%,0%,12µM*
COc1ccc(CCNC(=O)COc2ccc(C)nc2[N+](=O)[O-])cc1OC,-2%,0%,3%,4%,-7%,-1%
COc1ccccc1N1CCN(C(=O)c2cc(CC(C)C)on2)CC1,nt,nt,nt,0%,nt,-2%
COC(=O)[C@@H]1CCCN1C(=O)CCc1nnc(CCC2CCCCC2)o1,?,?,-1%,?,28%,19µM*
COC(=O)CN1C(=O)[C@H]2[C@@H](c3ccc(C)o3)N3C(=O)CN(CC4CC4)C(=O)[C@@]3(C)[C@H]2C1=O,10%,-1%,3%,nt,-3%,5%
Cc1cc(C)c2sc(NC(=O)C3=COCCO3)nc2c1,0.45µM*,?,-7%,nt,0.56µM*,2.1µM*
CCOC(=O)c1sc(NC(=O)c2ccc(=O)[nH]c2)nc1C,-16%,20%,1%,nt,2%,?
Cc1nn(-c2ccc(Cl)nn2)c(=O)c2ccccc12,?,?,-5%,?,18%,17µM*
Cc1ccc(NC(=O)Nc2nnc(SCC(=O)N3CCC(C)CC3)s2)cc1,nt,nt,nt,nt,nt,19µM*
O=C(NCCCn1cccn1)c1cc(COc2ccc(F)cc2Cl)on1,17%,-3%,1%,nt,16%,17µM*
CCc1cc2c(=O)c(-c3ccc4c(c3)OCCO4)coc2cc1OS(C)(=O)=O,3.5µM*,7%,13%,22µM*,2.8µM*,4.8µM*
CCCCC(=O)Nc1cnc(NC(=O)c2cccs2)cc1C,2µM*,?,-26%,nt,3.2µM*,19µM*
CC(NC(=O)c1noc2c1CCCCC2)c1ccccc1 (stereo not drawn),28%,5%,-1%,-1%,11%,-19%
COC(=O)Cc1c(C)c2ccc(OCC(C)=O)c(C)c2oc1=O,?,9.2µM*,-10%,13µM*,?,?
CCOC(=O)CCCN1C(=O)CCn2nc(-c3cn(C)c4ccccc34)cc21,nt,nt,nt,11%,nt,1%
